For 13 compounds, growth results are on record in PubChem BioAssay (NCI).

SMILES strings stand for the structures. The panel holds about 83,000 compounds, 20% with a hit somewhere; the sample as a whole holds those more often.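 Interpretation: 100, growth as untreated; towards 0, rising growth inhibition; 0, no net growth; 0 to -100, cell death. Compounds scoring below 10 were considered active.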 Unmarked numbers belong to inactive results. Calls of active or inactive are those of the source.

Some test systems named below: T-47D breast; BT-549 breast; MDA-MB-435 melanoma; SW-620 colon; MCF7 breast; HCT-116 colon; HCC-2998 colon; KM12 colon; MDA-MB-468 breast.
What all share (assay): NCI-60 one-dose screen, 48 h (100 = growth as untreated, 0 = no growth, -100 = all killed)
What all share (details): 10 µM unless noted

`Nc1cc2ccccc2c(=O)n1NC(=O)c1ccc(Br)cc1`: the growth in the assay with T-47D breast is 94.8%; with BT-549 breast, 136%; in the assay with MDA-MB-435 melanoma it was 103%; in the assay with SW-620 colon, 98.4%; in the assay with MCF7 breast, 74.6%; with HCT-116 colon, 95.1%. Further, the figures for the growth in the assay on HCC-2998 colon, in the assay on KM12 colon and in the assay with MDA-MB-468 breast were 97.5%, 92.7% and -54.9% (active), respectively.

Consider `Cc1nn(-c2ccccc2)c2ncn(CC(=O)N/N=C/c3ccccc3O)c(=O)c12`, for which the growth is 22.9% in the assay with T-47D breast; 56.5% with BT-549 breast; 64.1% in the assay on MDA-MB-435 melanoma; 43.5% in the assay on SW-620 colon; 16.3% in the assay with MCF7 breast; 18.5% in the assay on HCT-116 colon. Moreover, the figures for the growth in the assay on HCC-2998 colon, with KM12 colon and in the assay on MDA-MB-468 breast were 36.2%, 25.8% and 10.9%, respectively.

Regarding `O=C(Nc1ccc(-c2ccc3c(c2)NC(=O)/C3=C\c2ccc[nH]2)cc1)Nc1ccc(Cl)c(C(F)(F)F)c1`, the growth is 16.5% in the assay with T-47D breast; 5.89% (active) in the assay with BT-549 breast; 3.54% (active) in the assay with MDA-MB-435 melanoma; 27.6% in the assay with SW-620 colon; 3.21% (active) in the assay with MCF7 breast; 2.62% (active) in the assay on HCT-116 colon. In addition, the figures for the growth with HCC-2998 colon, in the assay on KM12 colon and with MDA-MB-468 breast were 48.4%, 22.3% and -18.4% (active), respectively.

For `Cc1ccc(C(=O)Nc2ccc(-n3ccnc3)c(C(F)(F)F)c2)cc1C#Cc1cnc2cccnn12`, the growth is -13.3% (active) with T-47D breast; -67.8% (active) with BT-549 breast; 11.3% with MDA-MB-435 melanoma; 31.2% in the assay on SW-620 colon; 25.1% with MCF7 breast; 0.409% (active) in the assay with HCT-116 colon. The values for the growth in the assay on HCC-2998 colon, in the assay with KM12 colon and in the assay with MDA-MB-468 breast were 29.9%, 21.9% and -1.47% (active), respectively.

As for `CN(CCSSCCN1CCOCC1)C(=O)Oc1cc2c(c3ccccc13)[C@H](CCl)CN2C(=O)c1cc2cc(OCCCN3CCC3)ccc2[nH]1`, the growth is -41.9% (active) in the assay on T-47D breast; -52.5% (active) in the assay with BT-549 breast; -36.5% (active) with MDA-MB-435 melanoma; -8.71% (active) in the assay with SW-620 colon; -60.8% (active) in the assay on MCF7 breast; -49.1% (active) with HCT-116 colon. For the same compound, the figures for the growth in the assay on HCC-2998 colon, in the assay on KM12 colon and in the assay on MDA-MB-468 breast were -64.7% (active), -23.5% (active) and -80% (active), respectively.

For `COc1ccc2[nH]c(O)c(N=Nc3nc(-c4ccccc4)cs3)c2c1`, the growth is 0.04% (active) with T-47D breast; 50.2% with BT-549 breast; 39.7% in the assay on MDA-MB-435 melanoma; 37.4% with SW-620 colon; 11.6% in the assay with MCF7 breast; 1.24% (active) with HCT-116 colon. Also, the growth in the assay with HCC-2998 colon is 58.6%; in the assay with KM12 colon it was 46.7%; in the assay on MDA-MB-468 breast, -20.7% (active).

Consider `O=C(c1ccc(O)cc1)C1[C@H](c2ccccc2Br)[C@@H](c2ccccc2)NC12C(=O)Nc1ccccc12` (some centres not stated), for which the growth with T-47D breast is 51.1%; with BT-549 breast, 51.9%; with MDA-MB-435 melanoma, 12.3%; in the assay on SW-620 colon it was 27.7%; in the assay with MCF7 breast, 10.7%; in the assay with HCT-116 colon, 55.2%. Besides, the results for the growth in the assay with HCC-2998 colon, with KM12 colon and in the assay on MDA-MB-468 breast were -7.94% (active), 15.4% and -36.1% (active), respectively.

With `CC(C)(C)OC(=O)N1CCC2(CC1)Oc1ccccc1[C@H]1CC(c3ccc(Br)cc3)=NN12`, the growth in the assay on T-47D breast was 37.1%; in the assay with BT-549 breast it was 78.5%; in the assay on MDA-MB-435 melanoma, 81.6%; in the assay with SW-620 colon it was 83%; in the assay with MCF7 breast, 59.9%; in the assay with HCT-116 colon, 74.1%. For the same compound, the growth in the assay on HCC-2998 colon was 85.6%; with KM12 colon, 49.9%; in the assay on MDA-MB-468 breast it was 67.7%.

Regarding `COc1ccc(N=Nc2c(N)nn3c(-c4cc5ccccc5oc4=O)ccnc23)cc1`, the growth is 53.2% with T-47D breast; 29.5% with BT-549 breast; 75.5% with MDA-MB-435 melanoma; 31.3% in the assay on SW-620 colon; 29% in the assay on MCF7 breast; 37.9% in the assay on HCT-116 colon. In addition, the growth in the assay with HCC-2998 colon was 38.1%; in the assay with KM12 colon, 51.1%; in the assay with MDA-MB-468 breast it was 24.7%.

As for `O=C(NN1C(=O)/C(=C/C=C/c2ccc([N+](=O)[O-])o2)SC1=S)c1ccncc1`, the growth in the assay on T-47D breast is -59.4% (active); with BT-549 breast, -91.7% (active); in the assay with MDA-MB-435 melanoma, -83.7% (active); with SW-620 colon, -69.6% (active); in the assay on MCF7 breast, -53.4% (active); in the assay with HCT-116 colon it was -41.5% (active). In addition, the growth was -96.2% (active) in the assay on HCC-2998 colon, -94.3% (active) in the assay with KM12 colon and -73.9% (active) in the assay with MDA-MB-468 breast.

Regarding `COC(=O)c1cc(C(=O)C(F)(F)F)n2c3ccccc3c3ccccc3c12`, the growth is 64.4% in the assay with T-47D breast; 85.9% in the assay with BT-549 breast; 96.2% with MDA-MB-435 melanoma; 83.9% in the assay on SW-620 colon; 80.8% in the assay with MCF7 breast; 48% in the assay with HCT-116 colon. Besides, the growth is 108% in the assay with HCC-2998 colon, 100% with KM12 colon and 60.8% with MDA-MB-468 breast.

Turning to `C/C(=N/O)c1ccc(NC(=O)CSc2nnc(-c3ccc4nc(-c5ccc(Cl)cc5)[nH]c4c3)o2)cc1`, the growth was 97.8% with T-47D breast; -8.14% (active) in the assay with BT-549 breast; 18.3% in the assay on MDA-MB-435 melanoma; 67.4% in the assay with SW-620 colon; 55.3% with MCF7 breast; 69% with HCT-116 colon. Besides, the growth is 128% in the assay on HCC-2998 colon, 36.4% with KM12 colon and 122% in the assay with MDA-MB-468 breast.

In the case of `CN(C)c1nc(NCCNS(=O)(=O)c2ccc(C(=O)/C=C/c3ccc(Cl)cc3)cc2)nc(N2CCOCC2)n1`, the growth in the assay on T-47D breast is 10.3%; with BT-549 breast it was 12.8%; in the assay on MDA-MB-435 melanoma it was -53.6% (active); in the assay with SW-620 colon, -66.9% (active); in the assay on MCF7 breast, -67% (active); with HCT-116 colon, -95.5% (active). Further, the results for the growth in the assay on HCC-2998 colon, with KM12 colon and in the assay with MDA-MB-468 breast were -94.4% (active), -76.9% (active) and -83.2% (active), respectively.
